Bioassay records (PubChem BioAssay)
Mot1-301 SUMO: inhibitors of SUMOylation pathway: yeast Mot1-301 growth rescue. actives 1% (n = 320,000). S. cerevisiae Mot1-301 growth rescue, ATP luminescence, 38.5C; percent above DMSO median, 100 means doubled. growth rescue, % at 18.8 µM;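 active = every valid replicate shows activation above 250% relative to neutral control wells; inactive = the rest, any valid replicate at or below 250%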;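 also: OY570 slx delta 5 strain wells were the positive control but not used for scaling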
Cardio protect: protects H9c2 cardiomyocytes from peroxide injury. H2O2 injury protection, ATPLite, 2 h. protection from H2O2 cell death, % at 20 µM. actives 0.63% (n = 360,000);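 active = compounds giving at least 50% protection of heart cells from peroxide-induced death in the single-dose screen, raw or plate-pattern-corrected value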;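 also: 0% = DMSO wells with peroxide and 100% = DMSO wells without peroxide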
NTR1 ag: NTR1 (human) agonism. P30989. NTR1-U2OS beta-arrestin-GFP spot imaging, agonist mode. activation, % at 20 µM. actives 0.17% (n = 330,000). AID 493036;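 active = activation at or above 40% of the spot to cytoplasm intensity ratio, with at least 20 cells analyzed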;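 also: 0% = DMSO without peptide and 100% = 100 nM NTR1 peptide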
AI-2 QS modul: modulates the Vibrio harveyi AI-2 quorum sensing system; Vibrio harveyi JMH597 AI-2 luminescence/OD600 ratio, 9 h; active compounds read low; strain lacks LuxN and CqsS sensors; 0 = neutral-control median; AID 2094; activity change, % at 7.5 µM; actives 0.4% (n = 300,000); in the data active = activity change below about -75%, passing the limit was not always enough;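 also: luminescence divided by OD600 gain over 9 h not by final OD600 alone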
NR3A LBD binder: modulates the human NR3A ligand-binding domain. NR3A LBD differential scanning fluorimetry, Tm shift; 0% = protein alone, 100% = glycine-bound protein. Tm shift relative to glycine control, % at 25 µM. actives 2.5% (n = 340,000). AID 1259313;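 active = melting temperature shift of at least 10% of the positive control shift, at one fixed dose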
AHR act: activates the human aryl hydrocarbon receptor | P35869 | AHR-responsive luciferase reporter cells, luminescence | activation, % at 5 µM | actives 2.5% (n = 320,000) | AID 2796; in the data active = activation above about 47%;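 also: 0% = vehicle wells and 100% = reference agonist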
Target sequence (P35869 whole entry, looked up): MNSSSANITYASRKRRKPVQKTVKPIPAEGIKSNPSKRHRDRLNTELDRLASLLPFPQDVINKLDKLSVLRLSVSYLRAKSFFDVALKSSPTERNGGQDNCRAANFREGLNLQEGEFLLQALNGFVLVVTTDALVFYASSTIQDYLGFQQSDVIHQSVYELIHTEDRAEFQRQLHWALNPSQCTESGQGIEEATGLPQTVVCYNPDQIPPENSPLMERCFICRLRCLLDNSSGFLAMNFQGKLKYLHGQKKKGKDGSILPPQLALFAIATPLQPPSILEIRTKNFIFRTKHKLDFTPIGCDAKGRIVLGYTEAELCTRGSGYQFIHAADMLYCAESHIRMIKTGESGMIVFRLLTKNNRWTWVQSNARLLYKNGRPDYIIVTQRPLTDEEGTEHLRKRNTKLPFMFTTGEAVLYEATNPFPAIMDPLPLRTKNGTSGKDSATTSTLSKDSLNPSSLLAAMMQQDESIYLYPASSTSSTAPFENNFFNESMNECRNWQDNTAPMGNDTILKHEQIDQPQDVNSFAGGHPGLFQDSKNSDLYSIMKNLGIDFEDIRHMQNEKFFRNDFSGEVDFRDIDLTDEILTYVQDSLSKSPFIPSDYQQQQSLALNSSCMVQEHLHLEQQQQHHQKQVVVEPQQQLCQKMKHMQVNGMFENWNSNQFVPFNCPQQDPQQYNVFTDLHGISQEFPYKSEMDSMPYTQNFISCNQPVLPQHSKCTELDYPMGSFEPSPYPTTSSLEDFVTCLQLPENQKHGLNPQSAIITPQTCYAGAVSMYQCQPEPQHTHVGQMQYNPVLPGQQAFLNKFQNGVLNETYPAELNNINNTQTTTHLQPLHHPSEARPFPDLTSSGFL
Numbers without * were called inactive; . = no result given; ! = a repeat was not active. Sampled rows, rich in hits. Any-hit rate of the full collection: about 6.2%.

SMILES	Mot1-301 SUMO	Cardio protect	NTR1 ag	AI-2 QS modul	NR3A LBD binder	AHR act
O=C(CCc1nc2ccccc2c(=O)[nH]1)NCCN1C(=O)S/C(=C\c2ccccc2Cl)C1=O	-1	40	3	0	0	6
Cc1ccc(-c2nc(C#N)c(NCc3cccc4c3OCO4)o2)cc1	2	-16	3	-46	-19	9
COc1ccc(-c2nc3ccc([N+](=O)[O-])cc3o2)cc1	-12	3	0	11	-1	-3
O=C(NN=Cc1ccc(O)cc1O)c1ccccc1NS(=O)(=O)c1cccs1	-10	51*	2	.	5	1
O=C(CSc1nncn1-c1ccccc1)N1CCCC1	-21	0	0	18	0	4
COc1ccc(CNC(=O)Cc2nn(C)c(=O)c3ccccc23)cc1	-2	-31	0	28	11*	8
Cn1ncc(Cl)c1C(=O)Nc1nc2ccc(Cl)cc2s1	13	-26	3	26	-17	60*
CCN1CCn2c3c(c4cccc(C)c42)CCCC31 (stereo not drawn)	-1	-12	0	-10	-1	61*
CCOc1ccc2nc(NC(=O)NC3CCCCC3)sc2c1	296	-8	9	17	18*	15
COc1ccccc1OCc1cc(-c2ccccc2)no1	10	-11	0	-65	0	1
Cc1ccc(S(=O)(=O)N(C)C)cc1NC(=O)COC(=O)Cc1n[nH]c(=O)c2ccccc12	3	75*	0	27	-2	3
O=C(/C=C/c1c(Cl)cccc1Cl)Nc1ccncc1	-5	-11	1	6	27*	-2
COc1ccccc1/C=N/NC(=O)c1ccc(NC(=O)c2cccc([N+](=O)[O-])c2)cc1	15	.	1	17	.	2
CC(O)(Cc1cccnc1)c1cccs1 (stereo not drawn)	.	4	.	.	0	.
N#Cc1ccc(N=c2ssnc2Cl)cc1	303*!	-4	0	27	23*	5
O=Cc1ccc(-c2cccs2)s1	.	-5	.	.	-1	.
CCc1cccc(CC)c1NC(=O)CN1CCc2cc(OC)c(OC)cc2C1	468	-20	-1	11	.	-2
O=C(NCc1ccccc1)c1cc(C2CCCN(C(=O)C3CCCCC3)C2)on1 (stereo not drawn)	.	4	.	.	.	.
CCn1c(=S)sc2c(=O)n(CC(=O)Nc3ccc(OC)c(Cl)c3)c(C)nc21	2	-4	3	18	12*	1
CCCOc1ccc(C(=O)Nc2ccc(N(C)C)cc2)cc1	3	-13	2	24	-4	-3
COc1ccc2nc(C)cc(Nc3ccccc3OC)c2c1	.	-12	.	.	.	.
O=S(=O)(c1ccccc1)N1c2cc(Cl)ccc2Oc2nc3ccccc3nc21	12	-13	0	-6	-24	74*
O=C(CCc1nc2ccccc2c(=O)[nH]1)N1CCN(c2ccc(F)cc2)CC1	1	72*	0	-10	1	4
O=C(Nc1ccc(Cl)cc1[N+](=O)[O-])c1ccc2c(c1)OCCO2	46	-3	1	21	2	-4
Cc1ccc(S(=O)(=O)N[C@@H](C)C(=O)OCC(=O)N2c3ccccc3NC(=O)C2(C)C)cc1	0	-4	1	.	3	0
SMILES	Mot1-301 SUMO	Cardio protect	NTR1 ag	AI-2 QS modul	NR3A LBD binder	AHR act
CCOc1ncccc1C(=O)NCCc1ccc(Cl)cc1	-4	6	1	16	0	-6
Cc1cccc(C)c1NC(=O)CNC(=O)C1CC(=O)N(Cc2ccccc2)C1 (stereo not drawn)	-9	0	2	13	-1	0
COc1ccc(NC(=O)Nc2cc(C)ccc2F)cc1OC	-4	-5	-2	-4	1	52*
CC(C)(C)OC(=O)NCc1ccc(NC(=O)c2nc[nH]c2C(=O)NCCCCCCNC(=O)c2[nH]cnc2C(=O)Nc2ccc(CNC(=O)OC(C)(C)C)cc2)cc1	-12	51*	-1	.	0	-2
COc1ccc(CSc2nc3ccccc3c(=O)[nH]2)cc1F	121	53*	2	6	-1	2
CC(=O)c1c(C)[nH]c(C(=O)CN2C(=O)NC(C)(c3ccc4c(c3)OCCO4)C2=O)c1C (stereo not drawn)	4	-3	-2	24	32*	0
CC(C)c1ccc(C(C(C(=O)c2ccccc2)N2CCOCC2)N2CCOCC2)cc1 (stereo not drawn)	.	-2	.	.	-1	.
Cc1cccc(/N=C/c2c(O)[nH]c3ccccc23)n1	8	-11	1	17	-61	64*
Cc1cc(Br)ccc1NC(=O)c1ccc(-n2cncn2)c([N+](=O)[O-])c1	.	1	2	7	-1	66*
O=C(N/N=C/c1ccc(O)cc1)Nc1cccc2nsnc12	36	58*	11	24	17*	9
O=C(NCC1CCCO1)C(=O)N/N=C\c1ccc2c(c1)OCO2 (stereo not drawn)	6	3	0	3	0	.
CSc1c(CC(=O)Nc2ccccc2)n(C)c2ccccc12	-11	-7	3	12	-8	58*
CC(C)N=Cc1c(O)[nH]c2ccccc12	-3	-2	1	16	-3	5
COc1cc(/C=C(\C#N)c2nc3ccccc3[nH]2)c([N+](=O)[O-])cc1OCc1ccccc1	7	34	3	35	3	88*
COc1ccc(NS(=O)(=O)c2ccc3nc(COc4ccc(Cl)c(C)c4)[nH]c3c2)cc1	-2	-14	7	38	29*	21
O=C(N/N=C/c1cn(-c2cccs2)nc1-c1ccccc1)c1ccccc1Cl	-5	15	2	17	14*	6
CCN(CC)Cc1cc(O)c(CN(CC)CC)cc1O	.	55*	.	21	-3	.
Cc1cc(NC(=O)Nc2ccccc2F)ccc1Br	-1	-9	2	20	26*	22
O=c1[nH]c(C2CCN(S(=O)(=O)c3cccc([N+](=O)[O-])c3)CC2)nc2c1nnn2Cc1ccccc1	-7	3	4	23	-11	-3
O=C(CSc1ccc(-c2cccnc2)nn1)Nc1ccc(F)cc1F	-10	0	0	-5	2	65*
COc1ccc(C(=O)Nc2nc3cc(OC)c(OC)cc3c(=O)[nH]2)cc1	1	6	2	.	4	2
CN(C)C(=S)N=c1ssc(=S)n1Cc1cccnc1	.	12	.	.	27*	.
O=C(Nc1cccc2nsnc12)c1ccc2c(c1)OCCO2	28	-9	0	18	-1	20
Cc1cc(C)c2c(-n3cccc3)c(C(=O)O)sc2n1	-4	7	-1	13	-1	2
